Results on seven compounds are retold here after PubChem BioAssay (EPA / NIEHS).

In general, AC50 refers to the concentration giving half of the maximal activity seen.

A short description of assay [1]: APR_HepG2_NuclearSize_24hr: Apredica 24-hour HepG2 Assay for Nuclear Size (AID 2282907). The following applies: high-content imaging, actives raise or lower the signal. The method in brief:
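Read-out: nuclear diameter from Hoechst 33342 (2 ug/mL) imaging of fixed HepG2 cells, 20x, six fields/well. Compounds ran at 0.39–200 uM for 24 hr, 0.5% DMSO final. Gain or loss was fitted bidirectionally relative to the DMSO baseline.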

The nature of assay [2]: APR_HepG2_CellLoss_24hr: Apredica 24-hour HepG2 Assay for Cell Loss (AID 2282908).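 As to AC50: fit in both directions so a hit may be cell loss or gain.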 The following applies: high-content imaging. Summed up: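 Read-out: Hoechst 33342-stained nuclei counted by automated fluorescence imaging after formaldehyde fixation and Triton permeabilization. Ten concentrations, 0.39 to 200 uM, duplicate wells, 0.5% DMSO final. Gain or loss of signal fitted relative to DMSO baseline.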

Assay [3] is described as follows: APR_HepG2_MicrotubuleCSK_24hr: Apredica 24-hour HepG2 Assay for Microtubule CSK Stabilty (AID 2282909). The following applies: HepG2 microtubule cytoskeleton imaging, actives raise or lower the signal. The method in brief:
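Read-out: alpha-tubulin immunofluorescence intensity by automated high-content imaging of fixed HepG2 cells after 24 h compound treatment. Ten concentrations, 0.39 to 200 uM, in duplicate; DMSO 0.5% v/v. Taxol positive control; DMSO-normalized bidirectional curve fitting.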

Assay [4] is described as follows: APR_HepG2_MitoticArrest_24hr: Apredica 24-hour HepG2 Assay for Mitotic Arrest (AID 2282910). Particulars: high-content imaging, actives raise or lower the signal. Summed up:
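Treatment lasted 24 hr in the human HepG2 line at 0.39–200 uM, solvent held at 0.5% DMSO. Fixed cells were stained with Hoechst 33342 and anti-phospho-histone H3, imaged at 20x, and analysed by gain- or loss-of-signal fitting against DMSO.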

A short description of assay [5]: APR_HepG2_MitoMembPot_24hr: Apredica 24-hour HepG2 Assay for Mitochondrial Membrane Potential (AID 2282911). Particulars: imaging, actives raise or lower the signal. The method in brief: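 HepG2, 24 hr dosing, 10 concentrations 0.39–200 uM, 0.5% DMSO final. Live-cell MitoTracker Red CMXRos 250 nM 30 min, then 3.7% formaldehyde fix. HCS fluorescence imaging, 20x; bidirectional fit vs DMSO baseline.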

Assay [6] is described as follows: APR_HepG2_MitoMass_24hr: Apredica 24-hour HepG2 Assay for Mitochondrial Mass (AID 2282912). Particulars: high-content imaging, actives raise or lower the signal. Summed up: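 HepG2, 24 hr dosing, 10 concentrations 0.39–200 uM in duplicate, DMSO 0.5% final. MitoTracker Red CMXRos 250 nM, 30 min pre-fix; 3.7% formaldehyde fix. Imaging-based fluorescence intensity; gain/loss fit vs DMSO baseline.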

Assay [7] is described as follows: APR_HepG2_CellCycleArrest_72hr: Apredica 72-hour HepG2 Assay for Cell Cycle Arrest (AID 2282914). The following applies: high-content imaging, actives raise or lower the signal. The method in brief: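 HepG2, 72 hr exposure, 10-point 0.39–200 uM, duplicate, 0.5% DMSO final. Fix 3.7% formaldehyde 30 min RT, Triton X-100 0.5%, Hoechst 33342 2 ug/mL. ArrayScan 20x, six fields/well; DNA content per nucleus; bidirectional fit vs DMSO.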

Assay [8] in a line: APR_HepG2_CellLoss_72hr: Apredica 72-hour HepG2 Assay for Cell Loss (AID 2282915). The following applies: high-content imaging. The method in brief:
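HepG2 cells were exposed for 72 hr to compounds at 0.39–200 uM (ten concentrations, duplicate) in 0.5% v/v final DMSO. Nuclei were stained with Hoechst 33342 after 3.7% formaldehyde fixation, imaged at 20x, and counted; fits bidirectional versus DMSO.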

Assay [9] is described as follows: APR_HepG2_P-H2AX_72hr: Apredica 72-hour HepG2 Assay for H2AX Phosphorylation (AID 2282916).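 Also: phospho-histone H2A.x immunostain intensity per cell marking DNA damage.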 The following applies: imaging, actives raise or lower the signal. Summed up:
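Readout: phospho-H2A.x immunofluorescence (FITC secondary) plus Hoechst nuclear stain, high-content imaging at 20x, six fields/well. HepG2, 72 hr compound exposure, 0.39–200 uM, final DMSO 0.5% v/v. Gain or loss fitted relative to DMSO baseline.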

The nature of assay [10]: APR_HepG2_MitoMembPot_72hr: Apredica 72-hour HepG2 Assay for Mitochondrial Membrane Potential (AID 2282917). Particulars: imaging, actives raise or lower the signal. The method in brief: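 HepG2 cells exposed 72 h to compounds at 0.39–200 uM (0.5% v/v DMSO, duplicates); MitoTracker Red CMXRos 250 nM loaded 30 min before 3.7% formaldehyde fixation, imaged by HCS fluorescence. Bidirectional fit versus DMSO.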

The nature of assay [11]: APR_HepG2_MitoticArrest_72hr: Apredica 72-hour HepG2 Assay for Mitotic Arrest (AID 2282918). Particulars: high-content imaging, actives raise or lower the signal. Summed up:
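HepG2, 72 hr exposure, 0.39–200 uM in duplicate, 0.5% v/v DMSO final. Formaldehyde-fixed, Triton-permeabilized, anti-phospho-histone H3/FITC plus Hoechst. ArrayScan imaging at 20x; curves fit bidirectionally against DMSO baseline.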

Assay [12] can be described thus: APR_HepG2_P-H2AX_24hr: Apredica 24-hour HepG2 Assay for H2AX Phosphorylation (AID 2282920). The following applies: high-content imaging, actives raise or lower the signal. The method in brief:
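HCS fluorescence imaging of phospho-H2A.x immunostain (with Hoechst 33342 nuclear counterstain) in HepG2 after 24 hr compound exposure; 10 concentrations, 0.39–200 uM, duplicate wells, 0.5% v/v DMSO. Gain or loss of signal fitted relative to DMSO baseline.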

A short description of assay [13]: APR_HepG2_StressKinase_72hr: Apredica 72-hour HepG2 Assay for Stress Kinase (AID 2282921). The following applies: HepG2 stress kinase (phospho-c-Jun) imaging, actives raise or lower the signal. Summed up: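 Phospho-c-Jun immunofluorescence measured by high-content imaging at 20x, six fields per well; bidirectional curve fitting against DMSO as baseline. Dosing: 0.39–200 uM, 72 h, 0.5% DMSO final.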

Assay [14] in a line: APR_HepG2_StressKinase_24hr: Apredica 24-hour HepG2 Assay for Stress Kinase (AID 2282922). Particulars: HepG2 stress kinase (phospho-c-Jun) imaging, actives raise or lower the signal. Summed up: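 After 24 hr compound treatment (up to 200 uM, final DMSO 0.5% v/v), HepG2 cells are fixed and multiplex-labeled; phospho-c-Jun intensity is captured by high-content fluorescence imaging and analyzed relative to DMSO.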

A short description of assay [15]: APR_HepG2_p53Act_72hr: Apredica 72-hour HepG2 Assay for p53 Activation (AID 2282923).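 Also: average cellular p53 protein immunofluorescence intensity in HepG2 cells.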 Particulars: high-content imaging, actives raise or lower the signal. Summed up:
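Readout: p53 immunofluorescence quantified by automated high-content imaging at 20x, six fields per well, nuclei located via Hoechst. Dosing ran 72 hr over ten concentrations from 0.39 to 200 uM; bidirectional curve fitting against DMSO baseline.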

Assay [16] can be described thus: APR_HepG2_MitoMass_72hr: Apredica 72-hour HepG2 Assay for Mitochondrial Mass (AID 2282924).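 Also: MitoTracker Red CMXRos stain intensity per cell imaged as mitochondrial mass.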 The following applies: high-content imaging, actives raise or lower the signal. The method in brief: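 Steps: treat HepG2 72 hr (0.39–200 uM, duplicate wells); load MitoTracker Red CMXRos, 250 nM, 30 min; fix with 3.7% formaldehyde, permeabilise with 0.5% Triton X-100; capture images, nuclei via Hoechst 33342; fit bidirectionally against DMSO.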

Assay [17] is described as follows: APR_HepG2_NuclearSize_72hr: Apredica 72-hour HepG2 Assay for Nuclear Size (AID 2282925). Particulars: high-content imaging, actives raise or lower the signal. The method in brief: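 Compounds (0.39–200 uM, final DMSO 0.5%) were applied to HepG2 for 72 hr. Cells were then formaldehyde-fixed, permeabilized and labelled with Hoechst 33342. Nuclear diameter was quantified from six images per well.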

A short description of assay [18]: APR_HepG2_p53Act_24hr: Apredica 24-hour HepG2 Assay for p53 Activation (AID 2282913).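 Also: p53 protein immunofluorescence averaged per cell in HepG2 with Hoechst nuclei.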 Particulars: high-content imaging, actives raise or lower the signal. Summed up:
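Read-out: Cy5 immunofluorescence for p53 in fixed, permeabilized HepG2, imaged by HCS with Hoechst-defined nuclei. Dosing was 24 hr at 0.39–200 uM in 0.5% DMSO. Curves were fitted bidirectionally relative to DMSO.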

Structures are written as SMILES. Calls of active or inactive are those of the source. The calls were made as follows: active = hit-call score of the fitted dose curve at least 0.9, where 1 is the maximum; inactive = score below 0.9.

With `CC(C)(O)c1cnn2c(-c3ccc(F)c(-c4c(F)cccc4C#N)c3)cnc2n1`, the result in assay [1], in assay [7], in assay [13], in [15] and in [17] was inactive. In addition, the AC50 was 23.4 µM (active) in assay [2]; 89.9 µM (active) in [3]; 42.1 µM (active) in assay [4]; 33.1 µM (active) in assay [5]; 81.4 µM (active) in assay [6]; 23.9 µM (active) in assay [8]. For the same compound, the AC50 in assay [9] was 30.1 µM (active); in assay [10], 83.9 µM (active); in [11], 25.9 µM (active); in assay [12] it was 31.4 µM (active); in assay [14], 51.5 µM (active); in [16], 76.1 µM (active).

On to `CCC12COCN1COC2`, for which the outcome in assay [1], in [2], in assay [3], in assay [5], in assay [6] and in assay [7] was inactive. Besides, the call in [8], in [10], in assay [13], in assay [16] and in [17] was inactive. For the same compound, the AC50 is 93.6 µM (active) in assay [4]; 82.1 µM (active) in assay [9]; 83.2 µM (active) in assay [11]; 87.6 µM (active) in assay [12]; 99.5 µM (active) in assay [14]; 79.2 µM (active) in assay [15].

Regarding `CCCCCCCCCCCCCN1CC(C)OC(C)C1` (configuration not stated), the concentration at half-maximal activity (AC50) in [1] is 105 µM (active); in assay [2] it was 91.8 µM (active); in [3] it was 166 µM (active); in assay [4], 97.6 µM (active); in [6], 189 µM (active); in [18], 66.8 µM (active). In addition, the results for the AC50 in [7], in assay [8] and in [12] were 70.4 µM (active), 78.9 µM (active) and 76.6 µM (active), respectively. Moreover, the result in assay [5], in assay [9], in assay [10], in assay [11], in [13] and in assay [14] was inactive. Moreover, the compound was classed as inactive in assay [15], in assay [16] and in assay [17].

Consider `c1ccc2c(c1)oc1ccccc12`, for which the compound was classed as inactive in assay [1], in assay [2], in [3], in assay [4], in [5] and in [6]. Also, the compound was classed as inactive in [7], in [8], in assay [9], in [10], in assay [12] and in assay [13]. For the same compound, the call in assay [14], in [15] and in assay [16] was inactive. The AC50 in [11] was 0.0888 µM (active).

On to `Cc1ccc(N=C=O)cc1N=C=O`, for which the compound was called inactive in assay [1], in assay [2], in assay [3], in assay [4], in [5] and in assay [6]. Also, the compound was called inactive in [7], in assay [8], in [9], in assay [10], in assay [11] and in [12]. For the same compound, the compound was classed as inactive in [13], in [14], in [15] and in assay [16].

As for `CS(=O)(=O)NC(=O)c1cc(Oc2ccc(C(F)(F)F)cc2Cl)ccc1[N+](=O)[O-]`, the call in assay [1], in [2], in assay [3], in assay [4], in assay [5] and in [6] was inactive. For the same compound, the result in assay [7], in assay [8], in assay [9], in assay [10], in assay [11] and in assay [12] was inactive. For the same compound, the result in assay [13], in assay [14], in [15] and in assay [16] was inactive.

`CN(C)C(=O)Nc1ccc(Cl)cc1`: the call in [1], in assay [2], in assay [3], in assay [4], in assay [5] and in assay [6] was inactive. Also, the compound was called inactive in assay [7], in assay [8], in assay [9], in assay [10], in [11] and in assay [12]. The outcome in assay [13], in assay [14], in assay [15], in [16] and in [17] was inactive.
